A short description of experiment [1]: optical density shifts of acrAB sulA E. coli – strain DRC41, OD650, 48 h, E. coli filamentation inducer project, primary screen (AID 1152).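 Also: E. coli MC1000 strain DRC41 lacking acrAB efflux pump and sulA.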 The note with it: higher = more signal, called active from +8 up or from −8 down.
A short description of experiment [2]: probe aLefty1 binding on compound microarray – biochemical, small-molecule microarray, 635/667 nm fluorescence, primary screen (AID 1153).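 Also: score merges spot fluorescence with signal-to-noise ratio from the scanned slide images.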 Particulars: higher = more signal.
Experiment [3] can be described thus: plasmodial surface anion channel blockers, osmotic lysis – cell-based, P. falciparum Indochina, OD700, 1 h, primary screen (AID 1154). Particulars: P. falciparum Indochina infected RBC osmotic lysis, higher = more signal, called active from +8 up or from −8 down.
Experiment [4] is described as follows: plasmodial surface anion channel blockers, osmotic lysis – cell-based, P. falciparum Indochina, OD700, 2 h, primary screen (AID 1155).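 Also: lysis reports solute entry through the parasite surface anion channel PSAC.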 The note with it: P. falciparum Indochina infected erythrocytes, higher = more signal, called active from +8 up or from −8 down.
A short description of experiment [5]: changes in parasitized red cell lysis, either direction – P. falciparum Indochina, OD700, 3 h, PSAC antagonist project, primary screen (AID 1156). Particulars: P. falciparum-infected erythrocytes, osmotic lysis, higher = more signal, called active from +8 up or from −8 down.
Experiment [6] is described as follows: plasmodial surface anion channel blockers, osmotic lysis – cell-based, P. falciparum Indochina, OD700, 18 h, primary screen (AID 1157). The note with it: P. falciparum Indochina infected erythrocytes, osmotic lysis OD700, 18 h; higher = more signal, called active from +8 up or from −8 down.
Experiment [7] can be described thus: S6 kinase pathway phospho-S6 level changes – cell-based, A549, cytoblot, luminescence, serum-stimulated, primary screen (AID 1158).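 Also: serum-stimulated A549 lung adenocarcinoma cells; signal is phosphorylated S6 detected by cytoblot immunostaining with HRP secondary.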 Particulars: 5 h, higher = more signal.
For experiment [8], the target named is NADPH oxidase 2 (Homo sapiens) (UniProt P04839). Kind of experiment: compounds shifting NOX2 Amplex Red fluorescence – cell-based, HEK293-NOX2, PMA-stimulated, NOX inhibitor project, primary screen (AID 1159). Also: test concentration not given here. Particulars: 45 min, higher = more signal, called active from +8 up or from −8 down.
Experiment [9] addresses NADPH oxidase 4 (Homo sapiens) (UniProt Q9NPH5). Put plainly: compounds shifting NOX4 Amplex Red fluorescence – cell-based, HEK293-NOX4, tetracycline-induced, NOX inhibitor project, primary screen (AID 1160). The note with it: HEK293-NOX4, Amplex Red H2O2 fluorescence, 45 min; higher = more signal, called active from +8 up or from −8 down.
The target in experiment [10] is NADPH oxidase 5 (Homo sapiens) (UniProt Q96PH1). Put plainly: compounds shifting NOX5 Amplex Red fluorescence – cell-based, HEK293-NOX5, NOX inhibitor project, primary screen (AID 1161). Particulars: HEK293-NOX5, ionomycin, 45 min, higher = more signal.
Experiment [11] is described as follows: compound effects on lung adenocarcinoma cell viability – A549, calcein-AM fluorescence, 48 h, basal, profiling panel (AID 1162). Also: test concentration not given here. The note with it: higher = more signal.
A short description of experiment [12]: compound effects on differentiated 3T3-L1 adipocyte viability – cell-based, 3T3-L1 adipocytes, calcein-AM fluorescence, 48 h, basal, profiling panel (AID 1163). Also: test concentration not given here. Particulars: 3T3-L1 adipocytes viability, higher = more signal.
Experiment [13] is described as follows: compound effects on hepatocellular carcinoma cell viability – HepG2, calcein-AM fluorescence, 48 h, basal, profiling panel (AID 1164). Also: test concentration not given here. Particulars: higher = more signal.
Experiment [14] in a line: compound effects on multiple myeloma cell viability – MM1S, calcein-AM fluorescence, 48 h, basal, profiling panel (AID 1165).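 Also: viability of MM1S multiple myeloma cells under basal unstimulated conditions; test concentration not given here.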 The note with it: higher = more signal.
Experiment [15] is described as follows: calcein-AM signal in unstimulated myeloma cells – cell-based, calcein-AM fluorescence, 48 h, PK04 Diversity Set, profiling panel (AID 1166).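 Also: cells grown under basal conditions without added stimulus; test concentration not given here.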 The note with it: RPMI8226 myeloma viability, higher = more signal.
Experiment [16] can be described thus: JC-1 mitochondrial signal, unstimulated HepG2 cells – cell-based, JC-1 fluorescence, 24 h, 100 nL compound, profiling panel (AID 1167). Also: test concentration not given here. The note with it: HepG2 mitochondrial potential, higher = more signal.
A short description of experiment [17]: JC-1 mitochondrial signal, unstimulated adipocytes – cell-based, JC-1 fluorescence, 3T3-L1 adipocytes, 24 h, 100 nL compound, profiling panel (AID 1168). Also: test concentration not given here. Particulars: JC-1 mitochondrial fluorescence, higher = more signal, called active from +8 up or from −8 down.
A short description of experiment [18]: JC-1 mitochondrial signal, unstimulated myeloma cells – cell-based, JC-1 fluorescence, RPMI8226, 24 h, 100 nL compound, profiling panel (AID 1169). Also: test concentration not given here. Particulars: JC-1 mitochondrial potential fluorescence, higher = more signal.
The nature of experiment [19]: JC-1 mitochondrial signal, unstimulated MM1S myeloma – cell-based, JC-1 fluorescence, 24 h, 100 nL compound, profiling panel (AID 1170). Also: test concentration not given here. Particulars: MM1S mitochondrial potential, higher = more signal.
Experiment [20] can be described thus: resazurin metabolic signal in A549 cells – cell-based, resazurin fluorescence, 24 h, PK04 Diversity Set, profiling panel (AID 1171). Also: test concentration not given here. Particulars: A549 viability, higher = more signal, called active from +8 up or from −8 down.

Molecules are shown by their SMILES. “And” between values parts separate entries of the source, which are not always exact repeats. Identical values can stand only once. The source made the active and inactive calls.

NADPH oxidase 4 (Homo sapiens), sequence (Q9NPH5 whole entry, looked up): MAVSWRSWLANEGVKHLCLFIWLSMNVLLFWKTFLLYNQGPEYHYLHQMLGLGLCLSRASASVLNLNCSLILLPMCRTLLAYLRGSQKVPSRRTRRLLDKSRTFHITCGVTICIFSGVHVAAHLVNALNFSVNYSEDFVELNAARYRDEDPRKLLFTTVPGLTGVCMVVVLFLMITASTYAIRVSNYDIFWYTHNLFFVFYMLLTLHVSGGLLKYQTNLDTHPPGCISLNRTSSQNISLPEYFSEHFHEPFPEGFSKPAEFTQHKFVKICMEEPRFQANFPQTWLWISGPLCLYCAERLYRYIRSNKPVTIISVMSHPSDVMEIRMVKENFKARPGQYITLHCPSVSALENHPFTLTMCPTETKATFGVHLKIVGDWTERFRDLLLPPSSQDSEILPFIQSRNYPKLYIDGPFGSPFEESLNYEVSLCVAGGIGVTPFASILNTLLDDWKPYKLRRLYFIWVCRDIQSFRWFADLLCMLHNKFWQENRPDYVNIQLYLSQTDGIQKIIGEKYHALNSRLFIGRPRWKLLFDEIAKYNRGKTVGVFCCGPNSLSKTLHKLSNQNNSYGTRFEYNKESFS
NADPH oxidase 5 (Homo sapiens), sequence (Q96PH1 whole entry, looked up): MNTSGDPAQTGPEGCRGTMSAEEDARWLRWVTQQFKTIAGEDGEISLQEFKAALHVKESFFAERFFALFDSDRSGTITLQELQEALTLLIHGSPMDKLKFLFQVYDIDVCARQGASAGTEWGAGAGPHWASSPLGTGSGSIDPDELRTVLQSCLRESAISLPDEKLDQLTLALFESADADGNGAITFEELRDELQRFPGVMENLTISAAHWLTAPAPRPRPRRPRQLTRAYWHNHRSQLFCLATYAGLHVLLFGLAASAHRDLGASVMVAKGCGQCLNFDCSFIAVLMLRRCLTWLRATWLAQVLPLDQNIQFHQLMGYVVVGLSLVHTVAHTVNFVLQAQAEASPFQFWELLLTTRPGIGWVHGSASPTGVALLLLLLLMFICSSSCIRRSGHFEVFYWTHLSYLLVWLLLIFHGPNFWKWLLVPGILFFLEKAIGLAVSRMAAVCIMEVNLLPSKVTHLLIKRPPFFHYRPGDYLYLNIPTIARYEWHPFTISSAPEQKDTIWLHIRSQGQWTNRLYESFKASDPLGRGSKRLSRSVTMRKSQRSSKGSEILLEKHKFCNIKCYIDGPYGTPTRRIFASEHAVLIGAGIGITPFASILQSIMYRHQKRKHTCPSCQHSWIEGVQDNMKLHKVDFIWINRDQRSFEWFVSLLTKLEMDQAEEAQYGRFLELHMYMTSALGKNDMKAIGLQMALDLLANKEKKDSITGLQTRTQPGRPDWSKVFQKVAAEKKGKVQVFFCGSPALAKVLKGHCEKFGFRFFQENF
NADPH oxidase 2 (Homo sapiens), sequence (P04839 whole entry, looked up): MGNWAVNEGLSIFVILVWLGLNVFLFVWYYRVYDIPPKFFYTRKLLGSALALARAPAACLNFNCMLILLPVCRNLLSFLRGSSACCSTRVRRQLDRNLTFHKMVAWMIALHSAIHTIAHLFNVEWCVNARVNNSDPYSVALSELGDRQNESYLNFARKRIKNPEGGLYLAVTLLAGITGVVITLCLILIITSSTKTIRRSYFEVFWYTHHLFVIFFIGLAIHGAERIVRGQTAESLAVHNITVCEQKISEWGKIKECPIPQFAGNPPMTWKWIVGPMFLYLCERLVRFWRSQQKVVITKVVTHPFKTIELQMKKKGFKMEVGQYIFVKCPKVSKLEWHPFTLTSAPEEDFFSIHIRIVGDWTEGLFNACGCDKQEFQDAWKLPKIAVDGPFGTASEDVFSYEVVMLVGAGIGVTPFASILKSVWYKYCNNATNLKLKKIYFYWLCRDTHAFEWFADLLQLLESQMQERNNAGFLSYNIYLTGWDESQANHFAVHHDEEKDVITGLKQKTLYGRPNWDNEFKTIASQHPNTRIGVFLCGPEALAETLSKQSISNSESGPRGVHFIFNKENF

As for `C=CCN(Cc1ccccc1)C(=O)C1N(c2ccc(CCO)cc2)C(=O)C2C(C(=O)O)C3C=CC21O3` (stereo not given), the z-score was 0.458 (inactive) and 1.31 (inactive) in experiment [1]; 1.25 (inactive) and 1.16 (inactive) in experiment [3]; 0.401 (inactive) and 0.572 (inactive) in experiment [4]; 0.0406 (inactive) and -0.339 (inactive) in experiment [5]; -0.157 (inactive) and 0.382 (inactive) in experiment [6]; -0.0071 and 0.775 in experiment [7]. Moreover, the z-score in [8] was 0.819 (inactive) and 0.498 (inactive); in experiment [9], -1.13 (inactive) and -0.149 (inactive); in experiment [10], 0.865 and 0.168; in [11], 0.14 and -0.777; in [12], 0.103 and 0.408; in experiment [13], -0.0042 and -0.474. Further, the z-score in experiment [14] is 0.298 and 1.04; in experiment [15], -0.6 and -0.438; in experiment [16], 0.0701 and -0.213; in experiment [17], 0.543 (inactive) and 0.024 (inactive); in [18], -0.79 and 0.726; in experiment [19], 1.09 and 0.0787. Besides, the z-score in [20] was -1.06 (inactive) and -0.459 (inactive). For the same compound, in experiment [2], the composite z-score is -0.289 and -0.27.
`C#CCN1C(/C=C/c2ccccc2)C(=O)OC[C@H]1c1ccccc1` (stereo not given in full): the z-score in experiment [1] is 1.75 (inactive) and 0.239 (inactive); in experiment [3], 4.02 (inactive) and 1.57 (inactive); in experiment [4], 0.277 (inactive) and 0.538 (inactive); in experiment [5] it was 0.244 (inactive) and 0.713 (inactive); in experiment [6] it was -0.947 (inactive) and 0.377 (inactive); in experiment [7], 4.14 and -0.153. Besides, the z-score in experiment [8] was 0.353 (inactive) and 1.86 (inactive); in [9], 0.0869 (inactive) and 0.344 (inactive); in [10], 0.189 and 0.518; in [11], -0.002 and -0.112; in experiment [12], 1.74 and 0.227; in experiment [13], -0.0288 and -0.167. Also, the z-score is -0.0906 and -0.0281 in [14]; -0.712 and -1.8 in experiment [15]; 1.04 and 0.221 in experiment [16]; 1.37 (inactive) and 0.0383 (inactive) in [17]; -0.749 and 0.481 in experiment [18]; -0.328 and -1.12 in experiment [19]. The z-score in experiment [20] was -0.925 (inactive) and 1.15 (inactive). Further, the composite z-score in experiment [2] is -0.021 and -0.0536.
`C[N+](C)(C)CCCCNC(=O)[C@H]1C[C@H]2C(=O)N[C@@H](CCCC[N+](C)(C)C)C(=O)N2[C@H]1c1cccc(OCCO)c1`: the z-score in experiment [1] is -0.398 (inactive) and -0.737 (inactive); in experiment [3], 1.37 (inactive) and 2.16 (inactive); in experiment [4], 0.244 (inactive) and 0.944 (inactive); in experiment [5], -0.706 (inactive) and 0.0108 (inactive); in experiment [6], 0.155 (inactive) and 0.23 (inactive); in experiment [7], 0.2 and -0.314. In addition, the z-score in experiment [8] was -0.187 (inactive) and -1.8 (inactive); in experiment [9] it was -0.217 (inactive) and -0.934 (inactive); in experiment [10], 0.0197 and 0.0552; in experiment [11] it was -0.663 and -0.261; in experiment [12], -0.488 and -0.571; in experiment [13] it was -1.13 and -0.231. Moreover, the z-score in experiment [14] was -0.485 and -1.67; in experiment [15], 0.267 and 0.461; in [16], -1.2 and -0.91; in [17], -0.0125 (inactive) and 0.0612 (inactive); in experiment [18], -0.117 and 0.49; in experiment [19], -0.199 and -0.118. Further, the z-score in [20] was -0.964 (inactive) and -0.711 (inactive). In [2], the composite z-score was 0.266 and -0.483.
For the compound `CO[C@@H]1COC(=O)CC=C[C@H](C)COC(=O)[C@H](C)NC(=O)CC=C[C@H]1C`, the z-score was -0.762 (inactive) in [1]; -0.0875 (inactive) in experiment [3]; 0.193 (inactive) in experiment [4]; 0.599 (inactive) in experiment [5]; -0.138 (inactive) in [6]; -0.677 in [7]. Further, the z-score is 2.01 (inactive) in [8]; 0.486 (inactive) in experiment [9]; -0.47 in experiment [10]; 0.158 in [11]; 0.31 in [12]; 0.46 in [13]. Further, the z-score in experiment [14] was 0.122; in experiment [15], 0.353; in experiment [16], 1.04; in [17], 0.214 (inactive); in experiment [18], -0.0124; in experiment [19] it was 0.955. The z-score in experiment [20] was 0.162 (inactive). The compound further registered a composite z-score in experiment [2] of -0.344.
Take `COC(=O)c1c2oc(c1C(=O)OC)C(=O)N[C@@H](Cc1ccccc1)Cn1cc(nn1)C1(CCCCC1)NC(=O)N[C@H](CO)CC2`: the z-score was 2.62 (inactive) and 1.74 (inactive) in [1]; 1.36 (inactive) and 4.41 (inactive) in experiment [3]; 0.431 (inactive) and 1.49 (inactive) in [4]; 0.557 (inactive) and 0.593 (inactive) in experiment [5]; 0.454 (inactive) and 0.801 (inactive) in [6]; 0.427 and 0.173 in experiment [7]. The z-score is 0.432 (inactive) and 0.428 (inactive) in experiment [8]; 1.67 (inactive) and -1.49 (inactive) in experiment [9]; 0.922 and -2.52 in experiment [10]; 2.13 and 1.06 in [11]; -0.29 and 0.184 in experiment [12]; 0.893 and 0.0236 in [13]. In addition, the z-score in [14] was 0.434 and -0.392; in experiment [15] it was 1.51 and -1.13; in experiment [16], 1.09 and 4.63; in [17], 0.354 (inactive) and -0.852 (inactive); in [18], -0.0874 and -0.0745; in [19], 0.559 and -0.594. Moreover, the z-score in experiment [20] is 0.976 (inactive) and 1.37 (inactive). Also, the composite z-score in experiment [2] is 0.391 and 0.0455.
`C=CCN(C(=O)C1N(c2c(Cl)cccc2CO)C(=O)C2C(C(=O)O)C3C=CC21O3)C(C)(C)C` (stereo not given): the z-score in [1] was 1.66 (inactive) and 1.99 (inactive); in experiment [3], 1.77 (inactive) and -0.973 (inactive); in [4], 0.821 (inactive) and -1.1 (inactive); in experiment [5], 1.03 (inactive) and -0.229 (inactive); in experiment [6] it was 0.604 (inactive) and -1.54 (inactive); in [7], 0.442 and 1.04. Moreover, the z-score is 0.961 (inactive) and 0.116 (inactive) in experiment [8]; -0.288 (inactive) and -0.645 (inactive) in [9]; 0.788 and -0.335 in experiment [10]; -0.875 and 0.96 in [11]; 0.766 and -0.202 in [12]; 0.613 and 1.78 in [13]. Further, the z-score is 0.64 and 1.54 in [14]; -0.224 and -0.394 in experiment [15]; -0.536 and 0.627 in experiment [16]; -1.27 (inactive) and 1.46 (inactive) in experiment [17]; -0.153 and 0.828 in [18]; 0.0478 and 1.11 in experiment [19]. In addition, in [20], the z-score was -0.289 (inactive) and 0.361 (inactive). For the same compound, the composite z-score in [2] is -0.945 and -0.0547.
`C=CCN(CCCC)C(=O)C(c1cccs1)N(C(=O)/C=C\C(=O)O)c1c(Cl)cccc1CO` (stereo not given): the z-score is 0.518 (inactive) and 0.0558 (inactive) in [1]; 0.111 (inactive) and 0.897 (inactive) in experiment [3]; -0.0165 (inactive) and -0.14 (inactive) in experiment [4]; -0.38 (inactive) and 0.0904 (inactive) in experiment [5]; 0.113 (inactive) and 0.283 (inactive) in experiment [6]; 1.21 and 0.596 in [7]. Moreover, the z-score was 0.148 (inactive) and 0.256 (inactive) in experiment [8]; -0.319 (inactive) and -0.507 (inactive) in [9]; 0.16 and 0.227 in experiment [10]; -0.163 and -0.667 in experiment [11]; 0.441 and 0.526 in experiment [12]; -0.934 and -0.809 in [13]. For the same compound, the z-score in experiment [14] was 1.43 and 1.51; in experiment [15] it was -0.097 and -0.435; in experiment [16], -0.25 and -0.417; in experiment [17], -0.96 (inactive) and 0.0799 (inactive); in experiment [18], 0.819 and 1.04; in experiment [19], -0.153 and -0.712. Further, the z-score in [20] is -0.352 (inactive) and 0.397 (inactive). The composite z-score in experiment [2] is -0.148 and -0.0099.

These data come from PubChem BioAssay.
